From PubChem BioAssay AID652154 (Broad Institute, 2013) come the findings set out here.

Broadly, the inhibition is the drop in the measured response relative to a control, in per cent.

In all, about 360,000 compounds went through this assay and about 4,200 (1.2%) were called active. The sample as a whole holds a higher share of actives than the screen did. Values without a mark were called inactive.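 How the source made its calls: active means mean replicate inhibition at least 60% with every replicate also reaching 60%; inconclusive means only one of the two criteria is met; inactive means mean below 60% and not all replicates reaching 60%.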

This assay is described as follows: PAX8 transcriptional activity inhibition in RMG-I – RMG-I cells, luciferase, single concentration, primary screen (AID 652154).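 Further: luciferase light reporting Pax8 driven TPO promoter activity; plate controls were median of neutral control wells for no effect and mitoxantrone controls for full effect.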 The note with it: RMG-I TPO-luciferase reporter, SteadyGlo, 24 h; at 12.6 µM; active compounds read high. For orientation: In a reporter assay the amount or activity of a reporter protein is the signal.
For the compound `O=C(CCCO)N/N=C/c1cc(Br)ccc1O`, the inhibition was 65% (active). As for `COc1ccc(N2CCN(S(=O)(=O)c3ccc4c(c3)N(C(C)=O)CCO4)CC2)cc1`, the inhibition is 3.96%. As for `C[C@@H]1CN([C@H](C)CO)C(=O)Cc2cc(NC(=O)CCCN(C)C)ccc2O[C@@H]1CN(C)Cc1ccc(Oc2ccccc2)cc1`, the inhibition was -19.4%. For the compound `CCS(=O)(=O)Nc1ccc2c(c1)C(=O)N(C)[C@H]1CC[C@H](CC(=O)N[C@@H]3CCN(Cc4ccccc4)C3)O[C@H]1CO2`, the inhibition is -7.99%. The result for `CC(C)NC(=O)N(C)C[C@@H]1OCCCC[C@@H](C)Oc2ccc(NC(=O)Cc3ccccc3)cc2C(=O)N([C@H](C)CO)C[C@H]1C` reads 20.4%. As to `C/C=C/c1cnc2c(c1)C(=O)N([C@H](C)CO)C[C@H](C)[C@@H](CN(C)C(=O)c1cccc(F)c1)O2`, the inhibition was -7.23%. In the case of `C/C=C/c1ccc([C@H]2[C@@H](CNC(=O)NC(C)C)N(C(=O)C3CCC3)[C@H]2CO)cc1`, the inhibition is 6.6%.

Regarding `COc1cccc(-c2ccc([C@@H]3[C@@H](C#N)N(C(=O)c4ccccn4)[C@H]3CO)cc2)c1`, the inhibition is -20.8%. For the compound `C[C@@H]1CN([C@H](C)CO)C(=O)c2cc(NC(=O)Nc3ccc(C(F)(F)F)cc3)ccc2O[C@@H](C)CCCCO[C@@H]1CN(C)Cc1ccc(C(F)(F)F)cc1`, the inhibition is -27.4%.

For `COC(=O)CSc1nnc(NC(=O)CCc2ccccc2)s1`, the inhibition is -0.955%.

Regarding `COc1cc(OC)c(C(=O)Nc2ccccc2-c2ccccc2)cc1OC`, the inhibition was -10.7%.

`O=C(C[C@@H]1C[C@@H]2c3cc(NC(=O)NC4CCCC4)ccc3O[C@@H]2[C@H](CO)O1)NCC(F)(F)F`: the inhibition is -19.4%. For the compound `Cc1ccc(S(=O)(=O)Nc2ccc3c(c2)C(=O)N([C@@H](C)CO)C[C@@H](C)[C@@H](CN(C)Cc2ccc(C(F)(F)F)cc2)OCCCC[C@@H](C)O3)cc1`, the inhibition was 105% (active). The result for `CC(C)NC(=O)Nc1ccc2c(c1)C(=O)N([C@H](C)CO)C[C@@H](C)[C@@H](CN(C)C(=O)c1ccncc1)OCCCC[C@H](C)O2` reads 1.42%. For the compound `OC[C@@H]1CN(Cc2ccc(F)cc2)C[C@H](n2cnc3c(NC4CCCC4)ncnc32)O1`, the inhibition was 3.85%. The result for `CCCN1[C@H](C(=O)N2CCCCC2)[C@@H](CO)[C@@H]2Cn3c(ccc(-c4ccccc4F)c3=O)[C@@H]21` reads -10.5%; that for `C[C@H](CO)N1C[C@H](C)[C@H](CN(C)Cc2ccc(Cl)c(Cl)c2)OCCCC[C@H](C)Oc2ccc(NC(=O)NC3CCCCC3)cc2C1=O`, 92.7% (active); that for `CC(C)c1cn(CC[C@@H]2CC[C@@H](NC(=O)C3CCC3)[C@@H](CO)O2)nn1`, 2.99%.

As for `C[C@@H]1CN([C@H](C)CO)C(=O)c2cc(NC(=O)Nc3ccc(F)cc3)ccc2O[C@@H](C)CCCCO[C@H]1CN(C)Cc1ccc(Cl)c(Cl)c1`, the inhibition is 77.5% (active). Take `C[C@@H]1CCCCO[C@H](CN(C)Cc2ccncc2)[C@@H](C)CN([C@H](C)CO)C(=O)c2cc(NC(=O)CCCN(C)C)ccc2O1`: the inhibition is -4.23%. Regarding `C[C@H](CO)N1C[C@H](C)[C@H](CN(C)Cc2cccc(F)c2)Oc2ncc(C#CCN(C)C)cc2C1=O`, the inhibition was 10.3%. In the case of `COc1cccc(S(=O)(=O)N2CCCCN3[C@H](C2)[C@H](c2ccc(C#CC(C)C)cc2)[C@@H]3CO)c1`, the inhibition is 69.8% (active).
